# Data from PubChem BioAssay (EPA / NIEHS).
# Inconclusive results are not listed. Activity calls are given as the source filed them. How the source made its calls, unless noted: active means hit-call score of the fitted dose curve at least 0.9, where 1 is the maximum; inconclusive means response in the unintended direction; inactive means score below 0.9.
# Assays:
# [1] = Tanguay_ZF_120hpf_SNOU_legacy: (Legacy) Oregon State University Tanguay Lab 120 Hour Post-fertilization zebrafish Assay for Snout Malformation (AID 2283637)
# In short: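 Binary brightfield scoring of snout malformation at 120 hpf. Dechorionated 5D wild-type embryos, one per well, static exposure from 6 hpf at 28C, sealed and dark; final DMSO 0.64% (vol/vol), DMSO as baseline; 5uM trimethyltin chloride positive control.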
# [2] = Tanguay_ZF_120hpf_JAW_legacy: (Legacy) Oregon State University Tanguay Lab 120 Hour Post-fertilization zebrafish Assay for Jaw Malformation (AID 2283638)
# In short: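 Steps: dechorionate 4 hpf embryos (pronase); plate 1/well at 6 hpf; add test chemical, 0.64% DMSO final; seal, cover, hold at 28C statically to 120 hpf; score jaw defect presence/absence microscopically. Dead embryos not scored.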
# [3] = Tanguay_ZF_120hpf_OTIC_legacy: (Legacy) Oregon State University Tanguay Lab 120 Hour Post-fertilization zebrafish Assay for Otic Vesicle Malformation (AID 2283639)
# In short: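 Wild-type zebrafish larvae, whole-embryo exposure from early stage to 120 hpf at 28C. Binary brightfield scoring of otic vesicle morphology, fitted in the positive direction against the DMSO baseline.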
# [4] = Tanguay_ZF_120hpf_PE_legacy: (Legacy) Oregon State University Tanguay Lab 120 Hour Post-fertilization zebrafish Assay for Pericardial Edema (AID 2283640)
# In short: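 Embryos from wild-type 5D adults were staged, then dosed in 0.64% DMSO. They were kept sealed in the dark at 28C until 120 hpf. Pericardial edema was then recorded as present or absent.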
# [5] = Tanguay_ZF_120hpf_BRAI_legacy: (Legacy) Oregon State University Tanguay Lab 120 Hour Post-fertilization zebrafish Assay for Brain Malformation (AID 2283641)
# In short: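 Wild-type 5D larvae, static waterborne exposure to 120 hpf, 28C, 0.64% v/v DMSO. Brightfield scoring of brain defects, binary; dead embryos excluded. Positive ctrl 5uM trimethyltin chloride.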
# [6] = Tanguay_ZF_120hpf_SOMI_legacy: (Legacy) Oregon State University Tanguay Lab 120 Hour Post-fertilization zebrafish Assay for Somite Malformation (AID 2283647)
# In short: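 Read-out: presence or absence of somite malformation in 120 hpf larvae, gain-of-signal relative to DMSO baseline. Embryos lacked chorion (pronase, 4 hpf) and were exposed statically from 6 hpf at 28C; dead larvae not scored.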
# [7] = Tanguay_ZF_120hpf_PFIN_legacy: (Legacy) Oregon State University Tanguay Lab 120 Hour Post-fertilization zebrafish Assay for Pectoral Fin Malformation (AID 2283648);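 further: each larva judged yes or no for fin defect by brightfield with dead larvae skipped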
# In short: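 Binary pectoral fin malformation call at 120 hpf by brightfield microscopy; 5D wild-type zebrafish, chorion removed at 4 hpf, one embryo per well from 6 hpf, static exposure at 28C; DMSO (0.64% final) as baseline.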
# [8] = Tanguay_ZF_120hpf_CFIN_legacy: (Legacy) Oregon State University Tanguay Lab 120 Hour Post-fertilization zebrafish Assay for Caudal Fin Malformation (AID 2283649)
# In short: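 Binary presence or absence of caudal fin malformation at 120 hpf, read by brightfield microscopy, with DMSO as baseline. Larvae came from 5D wild-type embryos exposed statically from 6 hpf at 28C after pronase dechorionation.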
# [9] = Tanguay_ZF_120hpf_PIG_legacy: (Legacy) Oregon State University Tanguay Lab 120 Hour Post-fertilization zebrafish Assay for Pigmentation Malformation (AID 2283650);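 further: dechorionated Tropical 5D zebrafish embryos exposed singly from 6 to 120 hpf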
# In short: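 Brightfield scoring of pigmentation malformation at 120 hpf, recorded as binary present/absent per larva. Exposure: dechorionated 5D wild-type embryos, one per well, static from 6 hpf at 28C, final DMSO 0.64% (vol/vol). Dead embryos not scored.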
# [10] = Tanguay_ZF_120hpf_CIRC_legacy: (Legacy) Oregon State University Tanguay Lab 120 Hour Post-fertilization zebrafish Assay for Circulatory Malformation (AID 2283651)
# In short: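 Binary circulatory-malformation call at 120 hpf via brightfield imaging, relative to DMSO controls. Embryos (5D strain, chorion removed) received static, light-shielded exposure at 28C.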
# [11] = Tanguay_ZF_120hpf_TRUN_legacy: (Legacy) Oregon State University Tanguay Lab 120 Hour Post-fertilization zebrafish Assay for Truncated Body (AID 2283655)
# In short: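 Truncated body is recorded as a binary endpoint at 120 hpf by brightfield imaging of wild-type 5D larvae. Exposure runs statically from 6 hpf at 28C with 0.64% DMSO; embryos dying earlier are not scored.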
# [12] = Tanguay_ZF_120hpf_NC_legacy: (Legacy) Oregon State University Tanguay Lab 120 Hour Post-fertilization zebrafish Assay for Notochord and Tail Malformation (AID 2283656)
# In short: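 Binary notochord-distortion calls, made by brightfield inspection, form the read-out; activity is fitted in the positive direction against DMSO. Exposure ran statically from 6 to 120 hpf at 28C with 0.64% DMSO.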
# [13] = Tanguay_ZF_120hpf_TR_legacy: (Legacy) Oregon State University Tanguay Lab 120 Hour Post-fertilization zebrafish Assay for Touch Response (AID 2283667)
# In short: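 Binary touch-response call at 120 hpf, analysed as gain of signal versus DMSO baseline. Wild-type 5D larvae, static exposure at 28C, 0.64% DMSO final; 5uM trimethyltin chloride as positive control.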
# [14] = Tanguay_ZF_120hpf_SWIM_legacy: (Legacy) Oregon State University Tanguay Lab 120 Hour Post-fertilization zebrafish Assay for Swim Bladder Malformation (AID 2283654);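 further: swim bladder malformation in each larva scored yes or no under brightfield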
# In short: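 Tropical 5D embryos dechorionated at 4 hpf; 1 embryo/well from 6 hpf; static, sealed, dark exposure at 28C until 120 hpf; final DMSO 0.64%; 5uM trimethyltin chloride positive control; swim bladder defect recorded yes/no; dead embryos not scored.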
# [15] = test system: Thyroperoxidase (TPO), gene 54314; assay: CCTE_Simmons_AUR_rTPO: CCTE's Amplex UltraRed Assay for Thyroperoxidase (TPO) Inhibition, Simmons Lab (AID 2283662);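 on AC50: potency for loss of signal meaning inhibition of peroxidase activity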
# In short: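 Rat thyroid microsomal TPO + 25 uM AUR in 200 mM K phosphate; cpd 5 nM–87.5 uM [final], 8 conc, 0.5% DMSO; 300 uM H2O2 starts rxn; 37C dark 30 min; endpoint FI 544/590 nm; n=3.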
# [16] = CCTE_Simmons_CellTiterGLO_HEK293T: Viability Assessment in CCTE's Assays for Thyroperoxidase (TPO) Inhibition, Simmons Lab (AID 2283665);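 on AC50: cells exposed to compound for 24 h before readout; actives reduce ATP signal below DMSO vehicle meaning cytotoxicity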
# In short: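 ATP depletion measured in HEK293T cells after 24 h dosing (8 concentrations, 5 nM–87.5 uM final; DMSO 0.5%) using CellTiter-Glo luminescence; curves fit for loss of signal against DMSO baseline.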
# [17] = read-out: kallikrein-3 (KLK3), KLK3 (gene 354); assay: LTEA_HepaRG_KLK3: Life Technologies and Expression Analysis (LTEA) Assay for kallikrein-3 (KLK3) using HepaRG (AID 2283652; active means hit-call score of the fitted dose curve at least 0.9, where 1 is the maximum; inactive means score below 0.9); conditions: mRNA level, 48 h; actives raise or lower the signal
# In short: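 KLK3 transcript levels were measured by TaqMan qRT-PCR with normalisation to three housekeeping genes. HepaRG cultures received chemicals for 48 h at up to 100 uM (half-log, 8 points, 0.5% DMSO vehicle), fitted in both directions against DMSO.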
# [18] = read-out: solute carrier (SLC22A6), SLC22A6 (gene 9356); assay: LTEA_HepaRG_SLC22A6: Life Technologies and Expression Analysis (LTEA) Assay for solute carrier (SLC22A6) using HepaRG (AID 2283653; active means hit-call score of the fitted dose curve at least 0.9, where 1 is the maximum; inactive means score below 0.9); conditions: mRNA level, 48 h; actives raise or lower the signal
# In short: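 Read-out is SLC22A6 transcript level by qRT-PCR, normalised to three housekeeping genes and fitted for gain or loss relative to 0.5% DMSO vehicle. Human HepaRG cells received chemicals at up to 100 uM for 48 h.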
# [19] = read-out: solute carrier (SLC10A1), SLC10A1 (gene 6554); assay: LTEA_HepaRG_SLC10A1: Life Technologies and Expression Analysis (LTEA) Assay for solute carrier (SLC10A1) using HepaRG (AID 2283657; active means hit-call score of the fitted dose curve at least 0.9, where 1 is the maximum; inactive means score below 0.9); conditions: mRNA level, 48 h; actives raise or lower the signal
# In short: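 HepaRG, 48 h exposure, 8-pt half-log curve from 100 uM in 0.5% DMSO, duplicates. Read-out: TaqMan qRT-PCR of SLC10A1 mRNA, normalized to three housekeeping genes. Gain/loss fit vs DMSO baseline.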
# [20] = read-out: matrix metalloproteinase-1 (MMP1), MMP1 (gene 4312); assay: LTEA_HepaRG_MMP1: Life Technologies and Expression Analysis (LTEA) Assay for matrix metalloproteinase-1 (MMP1) using HepaRG (AID 2283658; active means hit-call score of the fitted dose curve at least 0.9, where 1 is the maximum; inactive means score below 0.9); conditions: mRNA level, 48 h; actives raise or lower the signal
# In short: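 HepaRG, ~100,000 cells/well, 48 h pre-culture; serum-free induction medium; test chemical 8 conc (max 100 uM, half-log), duplicate, 48 h; 0.5% DMSO; qRT-PCR MMP1, housekeeping-normalized; gain/loss fit vs DMSO.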
smiles,measurement,setting,value
CNCc1ccc(NC(=O)c2c[nH]c3c2C(=O)CCC3)cc1,outcome,[1],inactive
same,outcome,[2],inactive
same,outcome,[3],inactive
same,outcome,[4],inactive
same,outcome,[5],inactive
same,outcome,[6],inactive
same,outcome,[7],inactive
same,outcome,[8],inactive
same,outcome,[9],inactive
same,outcome,[10],inactive
same,outcome,[11],inactive
same,outcome,[12],inactive
same,outcome,[13],inactive
CCCCC(CC)COC(=O)CCCCCCCCC(=O)OCC(CC)CCCC (stereo not drawn),outcome,[1],inactive
same,outcome,[2],inactive
same,outcome,[3],inactive
same,outcome,[4],inactive
same,outcome,[5],inactive
same,outcome,[6],inactive
same,outcome,[7],inactive
same,outcome,[8],inactive
same,outcome,[9],inactive
same,outcome,[10],inactive
same,outcome,[14],inactive
same,outcome,[11],inactive
same,outcome,[12],inactive
same,outcome,[13],inactive
O=C(CCCCCCCCc1cccnc1)N1CCC(C=C(c2ccccc2)c2ccccc2)CC1,outcome,[1],inactive
same,outcome,[2],inactive
same,outcome,[3],inactive
same,outcome,[4],inactive
same,outcome,[5],inactive
same,outcome,[6],inactive
same,outcome,[7],inactive
same,outcome,[8],inactive
same,outcome,[9],inactive
same,outcome,[10],inactive
same,outcome,[14],inactive
same,outcome,[11],inactive
same,AC50,[15],27.6 µM (active)
same,AC50,[16],5.13 µM (active)
same,outcome,[13],inactive
CC(=O)OC[C@H]1O[C@@](COC(C)=O)(O[C@H]2O[C@H](COC(C)=O)[C@@H](OC(C)=O)[C@H](OC(C)=O)[C@H]2OC(C)=O)[C@@H](OC(C)=O)[C@@H]1OC(C)=O,outcome,[1],inactive
same,outcome,[2],inactive
same,outcome,[3],inactive
same,outcome,[4],inactive
same,outcome,[5],inactive
same,outcome,[6],inactive
same,outcome,[7],inactive
same,outcome,[8],inactive
same,outcome,[9],inactive
same,outcome,[10],inactive
same,outcome,[11],inactive
same,outcome,[12],inactive
same,outcome,[13],inactive
O=c1n(CC2CO2)c(=O)n(CC2CO2)c(=O)n1CC1CO1 (stereo not drawn),outcome,[1],inactive
same,outcome,[2],inactive
same,outcome,[3],inactive
same,outcome,[4],inactive
same,outcome,[5],inactive
same,outcome,[6],inactive
same,outcome,[7],inactive
same,outcome,[8],inactive
same,outcome,[9],inactive
same,outcome,[10],inactive
same,outcome,[11],inactive
same,outcome,[12],inactive
same,AC50,[15],21.1 µM (active)
same,outcome,[16],inactive
same,outcome,[13],inactive
CCCN(C1CCN(C(=O)C2CCNCC2)CC1)[C@@H]1CCc2ccc(OC)cc2C1,outcome,[1],inactive
same,outcome,[2],inactive
same,outcome,[3],inactive
same,outcome,[4],inactive
same,outcome,[5],inactive
same,outcome,[6],inactive
same,outcome,[7],inactive
same,outcome,[8],inactive
same,outcome,[9],inactive
same,outcome,[10],inactive
same,outcome,[11],inactive
same,outcome,[12],inactive
same,outcome,[15],inactive
same,AC50,[16],18.2 µM (active)
same,outcome,[13],inactive
CC(C)CCCCCCOC(=O)c1ccc(C(=O)OCCCCCCC(C)C)c(C(=O)OCCCCCCC(C)C)c1,outcome,[1],inactive
same,outcome,[2],inactive
same,outcome,[3],inactive
same,outcome,[4],inactive
same,outcome,[5],inactive
same,outcome,[6],inactive
same,outcome,[7],inactive
same,outcome,[8],inactive
same,outcome,[9],inactive
same,outcome,[10],inactive
same,outcome,[17],inactive
same,outcome,[18],inactive
same,outcome,[14],inactive
same,outcome,[11],inactive
same,outcome,[12],inactive
same,outcome,[19],inactive
same,outcome,[20],inactive
same,outcome,[13],inactive
CCNc1ccccc1,outcome,[1],inactive
same,outcome,[2],inactive
same,outcome,[3],inactive
same,outcome,[4],inactive
same,outcome,[5],inactive
same,outcome,[6],inactive
same,outcome,[7],inactive
same,outcome,[8],inactive
same,outcome,[9],inactive
same,outcome,[10],inactive
same,outcome,[11],inactive
same,outcome,[12],inactive
same,outcome,[15],inactive
same,outcome,[16],inactive
same,outcome,[13],inactive
